# Source: PubChem BioAssay (NCI)
# The panel holds about 79,000 compounds, 15% with a hit somewhere; the sample as a whole holds those more often. A number with no mark means an inactive call. Calls of active or inactive are those of the source. Rule as the data show it: active = growth inhibition above about 70%; inactive = the rest.
# Legend:
# [1] = NCI Yeast Anticancer Drug Screen. Data for the rad50 strain (AID 155);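 also: 0% = growth of vehicle-only cultures of the same strain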; settings: S. cerevisiae rad50 strain growth inhibition, stronger effect = higher value
# In short: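 Compounds were tested on a yeast strain with an engineered DNA damage repair alteration; the reported value is growth inhibition normalised to vehicle treatment.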
# [2] = NCI Yeast Anticancer Drug Screen. Data for the mec2-1 strain (AID 157); settings: S. cerevisiae mec2-1 strain, stronger effect = higher value
# In short: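 Strain: mec2-1 (DNA repair/cell cycle alteration). Compound exposure, then growth measured; inhibition expressed relative to vehicle.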
# [3] = NCI Yeast Anticancer Drug Screen. Data for the sgs1 mgt1 strain (AID 161);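 also: 0% = growth of cultures given vehicle only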; settings: S. cerevisiae sgs1 mgt1 strain, stronger effect = higher value
# In short: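 Test agents were incubated with a DNA-repair-mutant yeast strain. Growth was then read and compared against vehicle-treated controls.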
# [4] = NCI Yeast Anticancer Drug Screen. Data for the cln2 rad14 strain (AID 165);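 also: 0% = growth equal to vehicle treated cultures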; settings: S. cerevisiae cln2 rad14 strain, stronger effect = higher value
# In short: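 Compounds are applied to the cln2 rad14 yeast strain, and growth is then compared with that of vehicle-treated cultures to give inhibition.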
# [5] = NCI Yeast Anticancer Drug Screen. Data for the bub3 strain (AID 167); settings: S. cerevisiae bub3 mutant strain, stronger effect = higher value
# In short: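 Growth of a checkpoint-deficient yeast mutant is measured after compound exposure. Values represent inhibition relative to vehicle.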
# [6] = NCI Yeast Anticancer Drug Screen. Data for the mlh1 rad18 strain (AID 175); settings: S. cerevisiae mlh1 rad18 strain growth inhibition, stronger effect = higher value
# In short: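 Read-out is yeast growth inhibition, calculated against vehicle-only controls. The compound was applied to a strain engineered with DNA damage repair alterations.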
# [7] = at 5.0 µM (retest, dose inferred, filed as 0.5)
# [8] = at 50.0 µM (retest, dose inferred, filed as 5.0)
SMILES,"growth inhibition [1, 7]","growth inhibition [1, 8]",growth inhibition ([1]; at 50.0 µM),"growth inhibition [2, 7]","growth inhibition [2, 8]",growth inhibition ([2]; at 50.0 µM),"growth inhibition [3, 7]","growth inhibition [3, 8]",growth inhibition ([3]; at 50.0 µM),"growth inhibition [4, 7]","growth inhibition [4, 8]",growth inhibition ([4]; at 50.0 µM),"growth inhibition [5, 7]","growth inhibition [5, 8]",growth inhibition ([5]; at 50.0 µM),"growth inhibition [6, 7]","growth inhibition [6, 8]",growth inhibition ([6]; at 50.0 µM)
Nc1ccc2c(c1)[nH]c(=O)c1c(Cl)cccc12,-108%,47%,84.5% (active),-41%,-26%,41%,-58%,-33%,21.4%,-46%,-39%,48.5%,-50%,-42%,4.8%,-87%,-45%,55.5%
CN(C)[C@H]1CC[C@H]2[C@@H]3CCC4C[C@@H](NC(=O)NC(Cc5ccccc5)c5nccs5)CC[C@]4(C)[C@H]3CC[C@]12C (some centres not stated),4%,4%,67.5%,-16%,-16%,63.9%,-11%,-11%,63.5%,-16%,-16%,47.9%,-17%,-17%,65.9%,-21%,-21%,59%
CN(C)CC1CCc2ccc3ccccc3c2C1=O (configuration not stated),9%,34%,25.9%,-13%,27%,31.6%,16%,48%,56.4%,6%,29%,7.95%,10%,63%,48.8%,29%,65%,15.4%
C=C1C(=O)C23OC2C1CCC(=O)C1(C)CC[C@H](OC(C)=O)C(C)(C)[C@H]1CC3O (some centres not stated),86% (active),79% (active),99.2% (active),92% (active),31%,100% (active),92% (active),42%,99.5% (active),71% (active),16%,99.2% (active),92% (active),27%,99.2% (active),92% (active),38%,99% (active)
N#CC(CCCCl)(c1ccccc1)c1ccccc1,2%,33%,86.8% (active),3%,32%,84% (active),4%,51%,88.5% (active),0%,-3%,41.8%,-1%,22%,67%,15%,69%,92.2% (active)
Oc1ccc(O)c2c(O)c3ccccc3c(O)c12,24%,86% (active),76.7% (active),15%,77% (active),50.4%,10%,85% (active),80.5% (active),15%,58%,30.9%,3%,82% (active),65.7%,20%,94% (active),78.9% (active)
CCOC(=O)/C(=C\c1ccc(C)cc1)C(C)=O,19%,89% (active),91.1% (active),-19%,97% (active),91.8% (active),24%,95% (active),93.1% (active),5%,89% (active),84.7% (active),33%,98% (active),91.2% (active),22%,96% (active),90.7% (active)
CCc1nc(N)nc(N)c1-c1ccc(N(C)Cc2ccccc2)c([N+](=O)[O-])c1,10%,-13%,8.55%,7%,0%,22.1%,37%,37%,3.1%,31%,40%,4.05%,52%,34%,10.1%,8%,-6%,14.5%
CSc1ccc(C(=O)C(=O)c2ccc(SC)s2)s1,14%,11%,26.6%,-15%,-8%,39.5%,14%,14%,73.8% (active),0%,37%,76.7% (active),-2%,9%,48.7%,4%,2%,-1.7%
Oc1ccc(C(=C(Br)c2ccccc2)c2ccc(O)cc2)cc1,98% (active),98% (active),87.7% (active),99% (active),99% (active),91.5% (active),99% (active),99% (active),85.1% (active),99% (active),99% (active),89.5% (active),99% (active),99% (active),89.3% (active),99% (active),99% (active),85.3% (active)
CCC(=O)[O][Bi]([c]1ccccc1)[c]1ccccc1,79% (active),96% (active),90.2% (active),58%,97% (active),92.4% (active),68%,97% (active),92.5% (active),49%,95% (active),90% (active),81% (active),96% (active),91.5% (active),85% (active),97% (active),90% (active)
S=C(NCc1ccccc1)[S][Sb]([S]C(=S)NCc1ccccc1)[c]1ccccc1,1%,95% (active),95.8% (active),2%,97% (active),88.4% (active),-138%,93% (active),96% (active),-6%,89% (active),69.8%,-11%,93% (active),84.5% (active),6%,87% (active),97.3% (active)
O=C1OC(c2ccccc2)(c2ccccc2)CC1CN1CCOCC1 (configuration not stated),-16%,73% (active),87.8% (active),-4%,87% (active),82.6% (active),-1%,84% (active),90% (active),-9%,72% (active),66%,1%,93% (active),87% (active),2%,88% (active),79.7% (active)
C/C(=N/NC(=S)N(C)C)c1ccccc1O,2%,13%,-28.2%,-34%,9%,86.3% (active),-43%,16%,52%,18%,3%,77.9% (active),-29%,21%,36.8%,-17%,28%,16.7%
CCOC(=O)C1CC(C(=O)OCC)C(=O)C1=O (configuration not stated),45%,96% (active),96.3% (active),27%,95% (active),91% (active),54%,96% (active),43.6%,28%,97% (active),34.2%,44%,97% (active),94% (active),37%,98% (active),47.9%
COC(=O)C1(NC(=O)C(CC(=O)OCc2ccccc2)NC(=O)OCc2ccccc2)CCCCCC1 (configuration not stated),3%,30%,63%,-1%,41%,8.9%,-12%,25%,50.3%,-2%,47%,71.5% (active),-22%,66%,56.8%,-3%,64%,59.1%
CCOC(=O)C12CCSC1C1(C#N)C(C#N)=CC2(N=P(c2ccccc2)(c2ccccc2)c2ccccc2)n2c(=O)n(-c3ccccc3)c(=O)n21 (configuration not stated),45%,29%,68%,93% (active),18%,39.9%,28%,8%,59.9%,32%,34%,58.5%,96% (active),46%,88.5% (active),46%,31%,53.9%
CCCCCCCCCCC[N+]1(Cc2ccccc2)CC2CCN(Cc3ccccc3)CC2C1 (configuration not stated),97% (active),100% (active),99.5% (active),73% (active),100% (active),99.3% (active),54%,99% (active),99.6% (active),95% (active),99% (active),99.4% (active),99% (active),99% (active),99.5% (active),97% (active),99% (active),99.5% (active)
C=CCN1/C(=C/C=C\c2sc3ccccc3[n+]2CC=C)Sc2ccccc21,60%,98% (active),91.7% (active),80% (active),99% (active),93.6% (active),95% (active),99% (active),93.7% (active),93% (active),99% (active),93.5% (active),98% (active),99% (active),92.2% (active),90% (active),98% (active),91.8% (active)
